Assay outcomes from PubChem BioAssay.
The list is not random: actives were taken first. Their share in the collection is about 2.9%.
Nrf2 ARE act: qHTS of Nrf2 Activators; hit rate 0.31% among 410,000; AID 624171, 2012; Potency, µM (series often up to 46.1 µM), inactives show at the highest dose activation, hits mostly activators; AREc32 ARE-luciferase reporter (MCF7-derived line), luminescence, 24 h; note: % of control where 0% means no effect; nearly all actives have a fitted effect of over 65% in size
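Reporter line AREc32 (ARE-Fluc), seeded overnight in OPTI-MEM with 5% FBS; compound pin-transferred, 24 hr at 37 deg C, 5% CO2; luminescent read-out.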
Nrf2 block: Nrf2 qHTS screen for inhibitors; A549 ARE-Fluc reporter, luciferase luminescence, 18-24 h; Potency, µM (series often up to 46 µM), inactives show at the top dose activity change, negative = inhibition, most hits filed as inhibitors; hit rate 2.1% among 360,000; note: % is set by controls: 0 for no effect and ±100 for the full control effect; nearly all actives have a fitted effect of over 60% in size
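A549 ARE_Fluc cells, 5000/well, 5% FBS OPTI-MEM; compounds in dose-response, 18-24 h at 37 °C/5% CO2; CellTiter-Fluor viability read (Ex 405/Em 525), then BugLite luciferase luminescence = Nrf2 activity.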
S2 tox: Viability Counterscreen for Primary qHTS for Inhibitors of ATXN expression | AID 651635, 2014 | S2 cells (HEK-293 line with an ATXN2-luciferase reporter) viability, CellTiter-Fluor protease fluorescence, 24 h | Potency, µM (top dose mostly 56.7 µM), actives largely listed as cytotoxic | hit rate 0.49% among 400,000; note: nearly all actives have a fitted effect of over 40% in size
A549 tox: Nrf2 qHTS screen for inhibitors: counterscreen for cytotoxicity; Potency, µM (titrated, usually from 46 µM), for inactives: at the top dose activity change, negative = cytotoxicity, usual class: inhibitors; A549 ARE-Fluc cells, CellTiter-Fluor viability, 18-24 h; AID 504648, 2011; hit rate 0.16% among 390,000; note: % is set by controls: 0 for no effect and ±100 for the full control effect
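A549 ARE-Fluc cells in 5% FBS OPTI-MEM, 5000 cells/well, rested 2 h then exposed to compounds in concentration-response for 18-24 h at 37 °C. Viability by CellTiter-Fluor fluorescence (Ex 405/Em 525) after 30 min; luciferase luminescence (BugLite, 15 min, RT) read afterwards.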
ATXN2 expr inh: Primary qHTS for Inhibitors of ATXN expression; HEK-293 ATXN2-luciferase reporter, luminescence, 24 h; hit rate 0.72% among 360,000; Potency, µM (highest dose often 57 µM), inactives show at the highest dose activity change, negative = inhibition, usual class: inhibitors; note: % is set by controls: 0 for no effect and ±100 for the full control effect; nearly all actives have a fitted effect of over 55% in size
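ATXN2-luciferase reporter cells (luciferase flanked by upstream and downstream ATXN2 gene portions) were treated 24 h at 37 °C with compounds at up to 57 uM. SteadyGlo luminescence gave expression; GF-AFC fluorescence gave viability.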
Starred values were filed as active, the others as inactive; [ ] = another dose, or the depositor's remark. Calls come from the whole dose curve; as a rule, active = well fitted curve in the direction sought with a large enough effect; inconclusive = small, poorly fitted or top-dose-only effect, or another doubt; inactive = no such curve, though single readings can be large; an effect the other way counts as inactive or inconclusive. Potency is the fitted concentration of half-maximal effect.

What do the screens show for `CN(C)c1ccc(C(C(=O)NCC2CCCO2)N(C(=O)c2snc(C(N)=O)c2N)c2ccccc2)cc1` (stereo unspecified)?
Nrf2 ARE act: 0%; Nrf2 block: -13%; S2 tox: inconclusive; A549 tox: -4%; ATXN2 expr inh: -14%

Results for O=C(Nc1ccc(O)cc1)C1CCCN1S(=O)(=O)c1ccc(F)cc1 (stereo unspecified) ?
Nrf2 ARE act: 0%; Nrf2 block: 15µM*; S2 tox: inactive; A549 tox: -11%; ATXN2 expr inh: -4%

How did CCOC(=O)c1c(C)[nH]c(C)c1C(=O)COC(=O)/C=C/c1cccc(Cl)c1 do in these assays?
Nrf2 ARE act: 16%; Nrf2 block: -3%; S2 tox: inconclusive; A549 tox: -4%; ATXN2 expr inh: -3%

How did CCc1ccc(C2NC(=O)c3[nH]nc(-c4cccc(OC)c4)c32)cc1 (stereo unspecified) do in these assays?
Nrf2 ARE act: 5%; Nrf2 block: 7.3µM*; S2 tox: inconclusive; A549 tox: -9%; ATXN2 expr inh: inconclusive

How did O=C(NCCN1CCOCC1)c1cnn(-c2nccc(-c3ccccc3C(F)(F)F)n2)c1C1CC1 do in these assays?
S2 tox: inactive

What do the screens show for `C[C@@H]1C[C@H]2[C@@H]3C[C@H](F)C4=CC(=O)C=C[C@]4(C)[C@@]3(F)[C@@H](O)C[C@]2(C)[C@@]1(O)C(=O)CO`?
Nrf2 ARE act: 0%; Nrf2 block: inconclusive; S2 tox: inactive; A549 tox: -6%; ATXN2 expr inh: 3%

What do the screens show for `Cc1ccc(/C=C/C(=O)c2ccccc2)cc1`?
S2 tox: inactive; ATXN2 expr inh: 0%

Results for O=C(NCc1ccc(F)cc1)C(c1ccccc1)c1ccccc1 ?
Nrf2 ARE act: -1%; Nrf2 block: 0%; S2 tox: inconclusive; A549 tox: 9%; ATXN2 expr inh: -48%

How did CCOc1ccc(N2C(=O)C(Cl)=C(Nc3ccccc3O)C2=O)cc1 do in these assays?
Nrf2 ARE act: 13µM*; Nrf2 block: 10%; S2 tox: inactive; A549 tox: 1%; ATXN2 expr inh: 9%

What do the screens show for `O=C(CP(=O)(c1ccccc1)c1ccccc1)N/N=C/c1cc(Br)cc(Br)c1O`?
Nrf2 ARE act: 0%; Nrf2 block: inconclusive; S2 tox: inactive; A549 tox: -16%; ATXN2 expr inh: 10µM*

How did COc1cc(-c2nnc3sc(C4CCCCC4)nn23)cc(OC)c1OC do in these assays?
Nrf2 ARE act: 0%; Nrf2 block: 13µM*; S2 tox: inactive; A549 tox: 0%; ATXN2 expr inh: -27%

What do the screens show for `COc1ccc(NC(=O)CSc2ccc3ccccc3c2)cc1S(=O)(=O)N1CCCCC1`?
Nrf2 ARE act: 3%; Nrf2 block: 7.3µM*; S2 tox: inactive; A549 tox: -13%; ATXN2 expr inh: -21%

Results for O=C(Nc1nc2ccccc2n1CCN1CCOCC1)c1cccc([N+](=O)[O-])c1 ?
ATXN2 expr inh: 22µM*

What do the screens show for `N#Cc1c(-c2ccc(Cl)cc2)no[n+]1[O-]`?
Nrf2 block: -8%; A549 tox: -4%

Results for O=c1[nH]c(Sc2ccc([N+](=O)[O-])cc2[N+](=O)[O-])nc2ccccc12 ?
Nrf2 ARE act: inconclusive; Nrf2 block: -13%; S2 tox: inconclusive; A549 tox: -17%

Results for CN1CCN(c2ccc(-c3ccc4ccccc4n3)cc2)CC1 ?
Nrf2 ARE act: -2%; Nrf2 block: 10µM*; A549 tox: 7%; ATXN2 expr inh: 0.38µM*

What do the screens show for `CCN(CC)Cc1ccc2cc(COC(=O)Nc3ccc(C(=O)NO)cc3)ccc2c1`?
ATXN2 expr inh: 36%

Results for Cc1cc(C)n(Cc2cccc(C(=O)NCC3Cc4cccc(-c5ncccn5)c4O3)c2)n1 (stereo unspecified) ?
S2 tox: inactive

Results for CC1CC(C)CN(CCCNC(=O)c2ccc3c(c2)N(Cc2ccccc2)C(=O)c2ccccc2S3=O)C1 (stereo unspecified) ?
Nrf2 ARE act: -4%; Nrf2 block: -7%; S2 tox: 28µM*; A549 tox: -5%

How did O=C(N[C@H]1CCC(=O)N(CCSc2ccc(Br)cc2)CC1)OCc1ccccc1 do in these assays?
Nrf2 ARE act: 6%; Nrf2 block: inconclusive; S2 tox: 28µM*; A549 tox: -4%; ATXN2 expr inh: inconclusive

Results for COc1ccc(N(C)C(=O)c2cc3c(s2)-c2c(C)cccc2OC3)c(OC)c1 ?
Nrf2 ARE act: 4%; Nrf2 block: 21µM*; S2 tox: inconclusive; A549 tox: 15%; ATXN2 expr inh: inconclusive

What do the screens show for `Cc1[nH]c2c(F)cccc2c1CC(=O)NCCN1Cc2ccccc2OC(C)C1` (stereo unspecified)?
S2 tox: inactive

How did CCCCC/C=C/C1=CC(=O)C[C@H](c2ccc(OC)c(OC)c2)C1 do in these assays?
Nrf2 ARE act: inconclusive; Nrf2 block: inconclusive; S2 tox: inconclusive; A549 tox: -12%; ATXN2 expr inh: 22µM*

Results for COc1ccc([C@H]2CC(=O)C=C(c3ccccc3)C2)cc1OC ?
Nrf2 ARE act: 4%; Nrf2 block: 2%; S2 tox: inactive; A549 tox: 5%; ATXN2 expr inh: -26%

Results for COc1cccc(CNC(=O)c2c(OC)cc(=O)n3c2CCN(C(=O)c2ccccc2Cl)CC3)c1 ?
S2 tox: inactive

How did O=C(c1ccco1)N1CCCC(c2nc(-c3ccc(S(=O)(=O)NCc4ccccc4)cc3)no2)C1 (stereo unspecified) do in these assays?
Nrf2 ARE act: -1%; Nrf2 block: 10µM*; S2 tox: inconclusive; A549 tox: -11%[1.84 µM]; ATXN2 expr inh: 28µM*

Results for Cc1cc(C(=O)CSc2nncs2)c(C)n1Cc1ccco1 ?
Nrf2 ARE act: 0%; Nrf2 block: inconclusive; S2 tox: inactive; A549 tox: 0%; ATXN2 expr inh: -29%

What do the screens show for `COc1ccc(C2c3c(ncn(Cc4ccccc4)c3=N)Oc3ccc4ccccc4c32)cc1OC` (stereo unspecified)?
Nrf2 block: 3%; A549 tox: -10%

What do the screens show for `Cc1ccccc1NC(=O)CCn1cnc2onc(-c3ccc(F)cc3)c2c1=O`?
Nrf2 ARE act: 0%; Nrf2 block: -18%; A549 tox: -1%

Results for CCC1C(=O)NCCN1Cc1ccc2c(c1)CN(Cc1ccc(OC)cc1OC)CCO2 (stereo unspecified) ?
S2 tox: inactive

Results for CCOc1cc(CNCc2ccc(C(=O)O)cc2)ccc1OC ?
Nrf2 ARE act: -1%; Nrf2 block: 6%; S2 tox: inactive; A549 tox: -1%; ATXN2 expr inh: -13%

Results for Cc1ccsc1-c1ccnc(-n2cccc2)n1 ?
Nrf2 ARE act: 5µM*; Nrf2 block: inconclusive; S2 tox: inactive; A549 tox: 9%; ATXN2 expr inh: 2%
